A short description of assay [1]: antimalarial activity against Dd2 strain (AID 2302;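 active = growth inhibition above 50% at the single 2 µM test dose, taken to imply half-maximal potency below 2 µM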;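 note: 0% = DMSO untreated growth and 100% = chloroquine plus artemisinin killed control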). Conditions: P. falciparum Dd2 in RBCs, LDH growth readout, 72 h; at 2 µM; active compounds read high.
Assay [2] in a line: human hepatoma cell viability loss – ATP luminescence, cytotoxicity control for P. falciparum antimalarial project, primary screen (AID 2303;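 active = inhibition above 50%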;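 note: 0% = DMSO wells and 100% = digitonin-killed cells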). Conditions: HepG2 viability, 24-48 h, at 10 µM, active compounds read high.
The target of assay [3] is L-lactate dehydrogenase (Plasmodium falciparum (isolate CDC / Honduras)) (UniProt Q27743). The assay is described as follows: PfLDH activity inhibition – cell lysate, 3D7 strain, counter-screen for P. falciparum growth inhibition project (AID 2304).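 Note: 0% = vehicle and 100% = reference inhibitor.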 Conditions: P. falciparum 3D7 crude extract, LDH APAD/NBT absorbance; at 2 µM; active compounds read high. (In general: Counterscreens check selectivity or assay interference.)

Assay [4] can be described thus: inhibition of 3D7 malaria parasite growth – strain 3D7 (AID 2306).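 Note: 0% = DMSO wells and 100% = chloroquine plus artemisinin control wells.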 The conditions noted are these: P. falciparum 3D7 erythrocytic growth, LDH absorbance, 72 h; at 2 µM; active compounds read high.
The target in assay [5] is Calcium-dependent protein kinase 1 (Plasmodium falciparum (isolate 3D7)) (UniProt P62344). The assay is described as follows: PfCDPK1 kinase inhibitors, biochemical, TCAMS library (AID 1159585; cut-off not given, nearly all actives have IC50 up to about 0.98 µM;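 note: inhibitors leave more ATP so luminescence rises with inhibition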). The conditions noted are these: recombinant PfCDPK1, Kinase-Glo ATP depletion luminescence.
Assay [6] deals with Plasmodium falciparum protein kinase 6 (PK6, PF3D7_1337100) (UniProt Q8IDW1). Nature of the assay: PfPK6 kinase inhibitors, biochemical, TCAMS library (AID 1159586). The conditions noted are these: recombinant PfPK6, Kinase-Glo ATP depletion luminescence.
The target in assay [7] is Protein kinase 7 (PK7), Plasmodium falciparum 3D7 (PF3D7_0213400) (UniProt Q7YTF7). Nature of the assay: inhibition of Plasmodium PK7 catalytic activity – biochemical, TCAMS antimalarial set, Kinase-Glo luminescence (AID 1159587). The conditions noted are these: recombinant PfPK7, Kinase-Glo ATP depletion luminescence. A general note: In Kinase-Glo more light means more ATP remaining.

Assay [8] concerns the target Calcium-dependent protein kinase 4 (Plasmodium falciparum (isolate 3D7)) (UniProt Q8IBS5). Nature of the assay: PfCDPK4 kinase inhibitors, biochemical, TCAMS library (AID 1159588; cut-off not given, nearly all actives have IC50 up to about 0.91 µM). Conditions: recombinant PfCDPK4, Kinase-Glo ATP depletion luminescence.

One may read the inhibition as the drop in the measured response relative to a control, in per cent.

The structures appear in SMILES notation. Unmarked numbers belong to inactive results. For some assays here: Measured potencies and affinities stand elsewhere. Activity calls are given as the source filed them. Unless noted, the rule behind the calls is not given here.

Sequence of Protein kinase 7 (PK7), Plasmodium falciparum 3D7 (PF3D7_0213400) (Q7YTF7 1-343): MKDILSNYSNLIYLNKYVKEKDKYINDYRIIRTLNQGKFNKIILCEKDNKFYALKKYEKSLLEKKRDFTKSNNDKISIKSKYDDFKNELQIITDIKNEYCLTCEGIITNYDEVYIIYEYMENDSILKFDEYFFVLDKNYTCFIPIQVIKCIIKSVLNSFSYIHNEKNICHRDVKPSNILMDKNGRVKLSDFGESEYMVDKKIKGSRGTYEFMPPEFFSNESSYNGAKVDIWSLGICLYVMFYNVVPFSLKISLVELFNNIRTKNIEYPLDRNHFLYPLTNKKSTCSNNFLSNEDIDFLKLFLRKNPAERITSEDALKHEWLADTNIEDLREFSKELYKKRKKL
Sequence of Plasmodium falciparum protein kinase 6 (PK6, PF3D7_1337100) (Q8IDW1 1-305): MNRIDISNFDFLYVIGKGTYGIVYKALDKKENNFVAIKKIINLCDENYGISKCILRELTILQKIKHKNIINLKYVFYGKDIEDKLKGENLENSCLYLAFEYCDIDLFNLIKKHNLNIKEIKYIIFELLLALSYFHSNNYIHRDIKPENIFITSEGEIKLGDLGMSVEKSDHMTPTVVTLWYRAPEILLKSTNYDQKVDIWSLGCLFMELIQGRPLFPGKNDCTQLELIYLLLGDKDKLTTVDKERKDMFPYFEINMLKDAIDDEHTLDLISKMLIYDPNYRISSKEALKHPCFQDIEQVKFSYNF
Sequence of L-lactate dehydrogenase (Plasmodium falciparum (isolate CDC / Honduras)) (Q27743 whole entry, looked up): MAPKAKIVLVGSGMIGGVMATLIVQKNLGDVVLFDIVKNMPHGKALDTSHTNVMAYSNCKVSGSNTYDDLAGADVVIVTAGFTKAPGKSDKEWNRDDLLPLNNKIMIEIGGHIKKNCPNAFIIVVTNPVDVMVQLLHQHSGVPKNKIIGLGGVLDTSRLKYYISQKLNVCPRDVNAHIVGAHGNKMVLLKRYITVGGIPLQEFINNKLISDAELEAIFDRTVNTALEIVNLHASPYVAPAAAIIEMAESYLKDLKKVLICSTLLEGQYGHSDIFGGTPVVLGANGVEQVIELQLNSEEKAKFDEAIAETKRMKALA
Sequence of Calcium-dependent protein kinase 1 (Plasmodium falciparum (isolate 3D7)) (P62344 whole entry, looked up): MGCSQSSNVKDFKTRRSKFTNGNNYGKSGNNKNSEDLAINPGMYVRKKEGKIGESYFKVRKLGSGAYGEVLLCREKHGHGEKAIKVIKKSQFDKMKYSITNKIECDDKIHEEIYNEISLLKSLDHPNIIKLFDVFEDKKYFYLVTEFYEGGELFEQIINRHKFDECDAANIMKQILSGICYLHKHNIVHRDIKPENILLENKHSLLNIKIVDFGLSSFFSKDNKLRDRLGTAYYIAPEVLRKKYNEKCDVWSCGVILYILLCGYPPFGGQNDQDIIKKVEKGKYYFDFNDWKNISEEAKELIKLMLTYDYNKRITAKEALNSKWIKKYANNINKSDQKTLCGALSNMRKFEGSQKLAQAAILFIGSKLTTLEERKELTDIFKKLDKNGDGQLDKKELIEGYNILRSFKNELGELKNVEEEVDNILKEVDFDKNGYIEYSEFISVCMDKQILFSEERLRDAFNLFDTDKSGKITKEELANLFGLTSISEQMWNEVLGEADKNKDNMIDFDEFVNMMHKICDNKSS
Sequence of Calcium-dependent protein kinase 4 (Plasmodium falciparum (isolate 3D7)) (Q8IBS5 whole entry, looked up): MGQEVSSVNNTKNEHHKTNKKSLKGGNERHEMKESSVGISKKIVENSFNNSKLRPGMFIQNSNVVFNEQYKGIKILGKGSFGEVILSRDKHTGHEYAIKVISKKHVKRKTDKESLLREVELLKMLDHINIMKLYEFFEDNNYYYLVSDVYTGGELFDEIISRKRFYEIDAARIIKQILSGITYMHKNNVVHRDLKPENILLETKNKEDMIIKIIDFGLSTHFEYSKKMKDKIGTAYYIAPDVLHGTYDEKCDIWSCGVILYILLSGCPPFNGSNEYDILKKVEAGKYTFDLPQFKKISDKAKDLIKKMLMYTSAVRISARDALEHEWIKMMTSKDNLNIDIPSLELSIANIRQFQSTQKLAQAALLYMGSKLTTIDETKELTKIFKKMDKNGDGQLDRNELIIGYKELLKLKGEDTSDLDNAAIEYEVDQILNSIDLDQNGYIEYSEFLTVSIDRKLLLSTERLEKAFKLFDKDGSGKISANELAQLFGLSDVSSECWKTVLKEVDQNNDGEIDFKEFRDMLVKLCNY

Regarding `COc1cc(C)nc2ccc(NC(=O)c3ccc(C(=O)Nc4ccc5nc(C)cc(OC)c5c4)cc3)cc12`, the growth inhibition in assay [1] was 72% (active); in assay [4], 96% (active). For the same molecule, the inhibition in assay [2] is 27%; in assay [3] it was -5%. Further, the result in assay [5], in assay [6], in assay [7] and in assay [8] was inactive.

Regarding `Cc1cc2nc(NC3=NC4(c5ccccn5)N=C(Nc5nc6cc(C)c(C)cc6[nH]5)NC4(c4ccccn4)N3)[nH]c2cc1C` (configuration not stated), the growth inhibition in assay [1] was 62% (active); in assay [4], 87% (active). The inhibition in assay [2] is 3%; in assay [3], -2%. Further, the outcome in assay [5], in assay [6], in assay [7] and in assay [8] was inactive.

`CCOc1ccc(Br)cc1/C=C/C(=O)Nc1ccc2c(c1)CCCN(C)C2`: the growth inhibition in assay [1] is 17%; in assay [4], 90% (active). Moreover, the inhibition in assay [2] was 40%; in assay [3], -1%. In addition, the result in assay [5], in assay [6], in assay [7] and in assay [8] was inactive.

For `O=C(NCCN1CCC(NC(=O)c2ccc(-c3ccccn3)s2)CC1)c1cccc(C(F)(F)F)c1`, the growth inhibition in assay [1] is 24%; in assay [4], 97% (active). In addition, the inhibition in assay [2] was 4%; in assay [3], -4%. Besides, the outcome in assay [5], in assay [6], in assay [7] and in assay [8] was inactive.

With `O=[N+]([O-])c1cccc(CNCC2CCN(CCc3ccccc3)CC2)c1`, the growth inhibition in assay [1] was 11%; in assay [4], 98% (active). For the same molecule, the results for the inhibition in assay [2] and in assay [3] were 15% and -6%, respectively. For the same molecule, the result in assay [5], in assay [6], in assay [7] and in assay [8] was inactive.

As for `CCN(CCN(C)C)Cc1ccc(-c2ccc(NS(=O)(=O)c3cccc(Cl)c3)cc2)cc1`, the results for the growth inhibition in assay [1] and in assay [4] were 40% and 97% (active), respectively. The values for the inhibition in assay [2] and in assay [3] were 43% and 4%, respectively. Moreover, the outcome in assay [5], in assay [6], in assay [7] and in assay [8] was inactive.

Turning to `COc1cc2ncnc(Nc3ccc(OCc4ccccc4)c(C(F)(F)F)c3)c2cc1OC`, the growth inhibition in assay [1] is 78% (active); in assay [4] it was 101% (active). For the same molecule, the inhibition was 8% in assay [2] and 3% in assay [3]. In addition, the outcome in assay [5], in assay [6], in assay [7] and in assay [8] was inactive.

For `Cc1cccc(C(O)CNc2ccnc(Nc3cccc(-c4csc(C)n4)c3)n2)c1` (configuration not stated), the growth inhibition in assay [1] is 88% (active); in assay [4] it was 99% (active). In addition, the inhibition in assay [2] is 29%; in assay [3] it was 2%. In addition, the outcome in assay [5], in assay [6], in assay [7] and in assay [8] was inactive.

`O=C(Nc1ccc(Cl)cc1)c1cc(Cl)ccc1NC(=O)C1(c2ccc(Cl)cc2)CCCC1`: the growth inhibition in assay [1] is 29%; in assay [4], 85% (active). Further, the inhibition was 13% in assay [2] and -4% in assay [3]. Further, the outcome in assay [5], in assay [6], in assay [7] and in assay [8] was inactive.

`CN(CCN)Cc1ccc(-c2ccc(-c3nc4ccc(C(F)(F)F)cc4[nH]3)s2)cc1`: the growth inhibition in assay [1] and in assay [4] was 98% (active) in each case. For the same molecule, the figures for the inhibition in assay [2] and in assay [3] were 37% and 2%, respectively. The result in assay [5], in assay [6], in assay [7] and in assay [8] was inactive.

Regarding `Clc1ccc(CNc2ccnc(NCCc3coc4ccccc34)n2)c(Cl)c1`, the growth inhibition in assay [1] was 39%; in assay [4], 86% (active). The inhibition in assay [2] was 26%; in assay [3] it was -3%. Further, the result in assay [5], in assay [6], in assay [7] and in assay [8] was inactive.

Take `c1ccc(CN2CCC(NCc3cccc(-c4cncc5ccccc45)c3)CC2)cc1`: the figures for the growth inhibition in assay [1] and in assay [4] were 11% and 92% (active), respectively. The inhibition was 29% in assay [2] and 3% in assay [3]. The result in assay [5], in assay [6], in assay [7] and in assay [8] was inactive.

Consider `COc1cc(CNc2ccc(N3CCCC3)cc2)cc(Cl)c1OC`, for which the growth inhibition was 94% (active) in assay [1] and 100% (active) in assay [4]. The inhibition in assay [2] is 41%; in assay [3], 1%. Further, the outcome in assay [5], in assay [6], in assay [7] and in assay [8] was inactive.

Turning to `Cc1cccc2[nH]c(-c3ccc(-c4cccc(NCc5cn6cccnc6n5)c4)cc3)nc12`, the growth inhibition in assay [1] is 63% (active); in assay [4], 94% (active). For the same molecule, the inhibition in assay [2] is 9%; in assay [3] it was -3%. The outcome in assay [5], in assay [6], in assay [7] and in assay [8] was inactive.

Take `CN1CCCN(Cc2cccc(-c3cccc(NC(=O)c4ccc(Cl)cc4)c3)c2)CC1`: the values for the growth inhibition in assay [1] and in assay [4] were 44% and 100% (active), respectively. Also, the inhibition in assay [2] was 35%; in assay [3], 2%. Moreover, the result in assay [5], in assay [6], in assay [7] and in assay [8] was inactive.

Take `CCOc1ccc(C(=O)N2CCOC(CCN3CCC4(CCc5ccccc54)CC3)(c3ccc(Cl)c(Cl)c3)C2)cc1` (configuration not stated): the figures for the growth inhibition in assay [1] and in assay [4] were 25% and 81% (active), respectively. Also, the inhibition is 25% in assay [2] and 1% in assay [3]. Besides, the outcome in assay [5], in assay [6], in assay [7] and in assay [8] was inactive.

For `Cc1cccc2[nH]c(-c3cccc(-c4cccc(NC(=O)c5ccc(=O)[nH]n5)c4)c3)nc12`, the growth inhibition was 32% in assay [1] and 101% (active) in assay [4]. Also, the inhibition in assay [2] is 10%; in assay [3] it was -1%. The outcome in assay [5], in assay [6], in assay [7] and in assay [8] was inactive.

With `O=c1cc(NCCCNCc2cc3c(Cl)cc(Cl)cc3[nH]2)[nH]c2ccccc12`, the growth inhibition in assay [1] is -2%; in assay [4] it was 101% (active). The inhibition in assay [2] was -10%; in assay [3], -3%. Moreover, the outcome in assay [5], in assay [6], in assay [7] and in assay [8] was inactive.

`CN(C)C(=O)c1ccc(CN(Cc2ccc3c(c2)OCCO3)Cc2ccc3c(c2)OCO3)cc1`: the growth inhibition is 95% (active) in assay [1] and 89% (active) in assay [4]. Further, the inhibition in assay [2] was -10%; in assay [3], 3%. For the same molecule, the outcome in assay [5], in assay [6], in assay [7] and in assay [8] was inactive.

The values are drawn from PubChem BioAssay.
